aSyn UTR act: Activators working through SNCA 5'UTR binding (MLPCN); alpha-synuclein 5'UTR reporter, activators screen; activity score, % (tested at 7.5 µM), hits read low; hit rate 7.1% among 300,000; in the data active means activity score below about -60%
* = called active by the depositor. The list is a sample of the results.

For FC(F)(F)c1ccc(NCc2ccccn2)nc1 the results were aSyn UTR act -166.6*.
For c1ccc2oc(-c3ccc4nc[nH]c4c3)nc2c1 the results were aSyn UTR act -135.1*.
CCCCC(=O)N1CCN(c2nc3ccc(Br)cc3s2)CC1 was read as aSyn UTR act -102.4*.
Cc1cc(NC(c2ccc(Cl)cc2)c2ccc3cccnc3c2O)no1 (stereo not given) was read as aSyn UTR act 84.9.
`C(=N\Nc1ccccc1)/c1ccc(N2CCOCC2)cc1` gave aSyn UTR act -153.7*.
O=C(CN1CCOCC1)Nc1ccc(C2CCCCC2)cc1 was read as aSyn UTR act -74.6*.
For Cc1ccn2cc(C34CC5CC(CC(C5)C3)C4)nc2c1 the results were aSyn UTR act -83.2*.
For O=C(COC(=O)C1COc2ccccc2O1)NC(=O)NC1CCCC1 (stereo not given) the results were aSyn UTR act -72.5*.
`Cc1c(CCOC(=O)CC23CC4CC(CC(C)(C4)C2)C3)sc[n+]1CC(=O)c1ccccc1` gave aSyn UTR act -65.4*.
For Cc1ccc2nc(/C(C#N)=C\c3ccc(N4CCOCC4)o3)[nH]c2c1 the results were aSyn UTR act -231.3*.
Screening O=C(O)CCCn1c(O)c(C=C2N=c3ccccc3=N2)sc1=S returned aSyn UTR act -88.9*.
Screening CCn1cc(Br)c(C(=O)Nc2cccc(SC)c2)n1 returned aSyn UTR act -141.3*.
`Cc1cc(NC(=O)/C=C/c2ccc(Br)cc2)no1` gave aSyn UTR act -74.0*.
Cc1nc(NC(=O)c2cccc(-c3cc4ccccc4oc3=O)c2)ccc1Br was read as aSyn UTR act -81.4*.
`Cc1cc(C(=O)CSc2ncccn2)c(C)n1Cc1ccco1` gave aSyn UTR act -68.6*.
CCCC(=O)Nc1nc2c(s1)COc1ccccc1-2 was read as aSyn UTR act -134.3*.
COC(=O)c1ccc(NC(=O)c2nc(S(=O)(=O)Cc3cccc(C)c3)ncc2Cl)cc1 was read as aSyn UTR act 55.1.
Screening Cc1ccc(NC(=O)Nc2ccc3c(c2)OCO3)cc1F returned aSyn UTR act -108.5*.
For Nc1ccc2oc(=O)c3ccccc3c2c1 the results were aSyn UTR act -174.1*.
`O=C1c2sc3nc4n(c(=O)c3c2CCC1Br)CCCCC4` (stereo not given) gave aSyn UTR act -179.6*.
For CCCC(O)(CCC)C(=O)NN(C(=O)CCl)c1ccccc1 the results were aSyn UTR act -68.8*.
For Cc1sc(NC(=O)C2C3CCC(O3)C2C(=O)O)nc1-c1ccc(CC(C)C)cc1 (stereo not given) the results were aSyn UTR act -139.2*.
Cc1cc2ccccc2n1CCNC(=O)c1ccccc1 was read as aSyn UTR act -114.0*.
For Cn1c(NC(=O)/C=C/c2ccco2)cc(=O)n(C)c1=O the results were aSyn UTR act -61.7*.
For c1ccc2c(c1)oc1c(Nc3ccc4c(c3)OCCO4)ncnc12 the results were aSyn UTR act -141.8*.
`Cc1nc2nc(N)nn2c(C)c1C/C=C/c1ccccc1` gave aSyn UTR act 46.3.
`CCC(C)Nc1nc(-c2ccc3c(c2)NC(=O)CO3)cs1` (stereo not given) gave aSyn UTR act -112.4*.
Screening NC(N)=Nc1nc(C2COc3ccccc3O2)cs1 (stereo not given) returned aSyn UTR act -64.0*.
Screening CCNC(=S)N/N=C/c1cn(Cc2ccccc2F)c2ccccc12 returned aSyn UTR act 52.0.
Screening CCOc1cc(/C=N/NC(N)=S)cc(Br)c1OCc1ccccc1C returned aSyn UTR act -73.7*.
`O=C(Nc1ccccc1)Nc1cccc2nsnc12` gave aSyn UTR act -272.2*.
For COc1ccc(NC(=S)NC(=O)c2ccccc2Cl)cc1 the results were aSyn UTR act -129.6*.
Screening CCCCCCC(=O)Nc1ccc(Br)cn1 returned aSyn UTR act -62.2*.
CC(C)NC(=O)N1CCCN(c2nc3ccc(Cl)cc3s2)CC1 was read as aSyn UTR act -62.1*.
Screening O=C(Nc1nc2ccccc2s1)C1CCCO1 (stereo not given) returned aSyn UTR act -131.7*.
For Brc1ccc(/C=N/Nc2ccccn2)cc1 the results were aSyn UTR act -193.2*.
CCOC(=O)c1c(C)[nH]c(C(=O)NNC(=O)c2ccccc2)c1C was read as aSyn UTR act -67.1*.
Screening CCCCN1C(=O)C(=O)N(CC(=O)N2N=C3/C(=C/c4ccco4)CCCC3C2c2ccco2)C1=O (stereo not given) returned aSyn UTR act -86.3*.
Screening Cc1ccc(C(=O)CCC2CCCC2=O)cc1 (stereo not given) returned aSyn UTR act -100.0*.
CC(=O)N1N=C(c2ccc(C)cc2)CC1c1ccc2c(c1)OCO2 (stereo not given) was read as aSyn UTR act -132.9*.
O=C1c2ccccc2C(O)N1c1ccc(Cl)cc1 (stereo not given) was read as aSyn UTR act -67.2*.
Cc1occc1C(=O)O/N=C(\N)c1ccc(Cl)cc1 was read as aSyn UTR act -70.8*.
Screening O=C(NC(C(=O)c1ccccc1)N1CCOCC1)c1ccccc1 (stereo not given) returned aSyn UTR act -66.7*.
Screening N#C/C(=C/c1ccc(N2CCOCC2)o1)C(=O)Nc1ccccc1 returned aSyn UTR act -152.5*.
Screening O=c1[nH]c(N/N=C\c2ccc(F)cc2)nc2ccccc12 returned aSyn UTR act -149.9*.
Screening S=C(NCc1ccco1)Nc1ccc(Cl)cc1Cl returned aSyn UTR act -107.8*.
Screening COC(=O)c1ccccc1NC(=O)c1noc2c1CCCC2 returned aSyn UTR act -78.7*.
CN1CCSc2ccc(C(=O)Nc3ccc(Cl)cc3)cc21 was read as aSyn UTR act -215.0*.
For COc1cccc(NC(=S)/C(=C(\[O-])c2ccc(OC(F)F)cc2)[n+]2ccccc2)c1 the results were aSyn UTR act -66.5*.
O=C(CCc1ccccc1)Nc1cccnc1 was read as aSyn UTR act -63.1*.
CNC(=O)c1ccc(Nc2nc(-c3ccccc3)nc3ccccc23)cc1 was read as aSyn UTR act -89.8*.
`Cc1ccc(C(=O)Nc2cccc(Oc3ccccc3)c2)o1` gave aSyn UTR act -125.7*.
For O=c1c2sc(-c3ccccc3)cc2nc2n1CCC2 the results were aSyn UTR act 82.4.
Screening CN(C)CCCNc1cc(-c2ccccc2)nc2cc(-c3cccc(F)c3)nn12 returned aSyn UTR act -61.7*.
For COc1ccc(/C=C2\SC(=O)N(CCNC(=O)CCS(=O)(=O)c3ccc(C)cc3)C2=O)cc1 the results were aSyn UTR act -64.1*.
For Cc1nnsc1S(=O)c1ccc(Br)cc1 (stereo not given) the results were aSyn UTR act -148.3*.
For COc1ccccc1CNc1ccc2c(c1)CCC2 the results were aSyn UTR act -82.0*.
For Clc1ccc(-n2nnc(-c3cccnc3Cl)n2)cn1 the results were aSyn UTR act -130.1*.
For O=C(NCCSc1ccccc1)c1ccccc1F the results were aSyn UTR act -76.2*.
`CCO[C@@H]1OC(C(=O)NCc2nc3ccccc3[nH]2)=C[C@H](C2CC2)[C@H]1CCCO` gave aSyn UTR act -119.3*.
`Cc1ccc(C)c(NC(=O)Nc2ccc3c(c2)OCO3)c1` gave aSyn UTR act -73.5*.
For CC1Cc2cc(/C=C3/SC(=S)N(C)C3=O)ccc2O1 (stereo not given) the results were aSyn UTR act -86.0*.
`O=C1C(Cl)=C(Nc2ccccc2O)C(=O)N1CCc1ccccc1` gave aSyn UTR act -87.3*.
`Cc1ccc(NC(=O)Nc2ccc3c(c2)OCO3)c(OC(F)F)c1` gave aSyn UTR act -106.2*.
`Cc1ccc(OCCOc2cccc(Br)c2)c([N+](=O)[O-])n1` gave aSyn UTR act -189.9*.
`O=c1c2cc(-c3ccccc3)sc2ncn1/N=C/c1ccco1` gave aSyn UTR act -140.3*.

High-throughput results: PubChem BioAssay, Broad Institute
